These results are taken from ChEMBL document CHEMBL3988442, “University of Dundee, Small-Polar-MMV Screening Library” (2021).

In assay [1] the target is T1, Aspartate--tRNA(Asp/Asn) ligase (Mycobacterium tuberculosis (strain ATCC 25618 / H37Rv)) (UniProt P9WFW3). Note: in the data most compounds retested in dose-response had high values.
T1 sequence (whole entry): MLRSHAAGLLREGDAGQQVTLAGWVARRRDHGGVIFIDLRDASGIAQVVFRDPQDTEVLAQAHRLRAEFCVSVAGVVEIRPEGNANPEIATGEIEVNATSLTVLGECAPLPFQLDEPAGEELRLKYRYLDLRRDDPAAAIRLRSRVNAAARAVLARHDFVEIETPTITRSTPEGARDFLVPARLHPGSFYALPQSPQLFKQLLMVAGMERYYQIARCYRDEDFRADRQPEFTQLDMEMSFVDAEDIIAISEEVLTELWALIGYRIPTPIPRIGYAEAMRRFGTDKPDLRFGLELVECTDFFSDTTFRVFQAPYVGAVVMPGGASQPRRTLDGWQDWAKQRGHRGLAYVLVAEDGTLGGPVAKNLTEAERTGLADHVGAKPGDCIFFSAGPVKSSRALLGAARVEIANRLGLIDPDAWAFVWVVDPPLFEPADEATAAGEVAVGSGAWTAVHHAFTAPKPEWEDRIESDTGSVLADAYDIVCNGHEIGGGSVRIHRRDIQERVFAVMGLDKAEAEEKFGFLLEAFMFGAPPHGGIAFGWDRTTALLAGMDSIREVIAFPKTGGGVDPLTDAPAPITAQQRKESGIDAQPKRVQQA
As to the kind of experiment: Assay for Asp RNA synthetase-1 from Mycobacterium tuberculosis. In kind it is functional. Further details: scale not given: direction of the effect not stated beside the values. The conditions noted are these: 30 µM.

Assay [2] concerns the target Shiga toxin 2 (Escherichia coli O157:H7) (UniProt P09385+P09386). As to the kind of experiment: E. coli 0.157:H7 Shiga Toxin SOP - stx2 screening assay. Type of assay: functional. Further details: scale not given: direction of the effect not stated beside the values. The conditions noted are these: 30 µM.

In the case of `COCCN1CCC(CN(CC2CCCO2)C(=O)CCNC(C)=O)CC1` (centres undefined), the Percent Effect in assay [1] is -0.167%; in assay [2] it was -3.65%.
On to `Cc1oc(C)c(C(=O)NCc2ccccn2)c1C`, for which the Percent Effect was -4.72% in assay [1] and 26.9% in assay [2].
In the same order, the values of `CCn1nc2c(cc1=O)CN(Cc1nc(-c3ccsc3)no1)CC2` are 5.03% and -16.2%.
On to `CCCc1nc(CN2CCOC(CNc3cccnn3)C2)cs1` (centres undefined), for which the Percent Effect was 3.73% in assay [1] and 27.3% in assay [2].
In the case of `O=c1c2cnc(N3CCCCC3)nc2ccn1-c1ccccc1`, the figures for the Percent Effect in assay [1] and in assay [2] were -0.697% and -17.9%, respectively.
In the same order, the values of `OCCOc1nc(-c2ccccc2Cl)no1` are -8.6% and -16.2%.
Consider `O=C(c1cccs1)N1CCC(Cn2nc(-c3ccco3)ccc2=O)CC1`, for which the Percent Effect is -3.23% in assay [1] and 5.24% in assay [2].
In the same order, the values of `CNS(=O)(=O)CCCN1CCCC1c1cc(C)on1` (centres undefined) are 1.49% and 5.74%.
In the same order, the values of `CCOC(=O)CN1CCC2(CC1)CC(=O)c1ccc(OC)cc1O2` are -2.78% and 10.6%.
In the same order, the values of `NC(=O)c1cc(C2CCCN(CCOCC(F)(F)F)C2)n[nH]1` (centres undefined) are -1.37% and -3.62%.
Consider `Cn1cc(CN2C[C@@H]3COC[C@]3(CNC(=O)c3ccsc3)C2)cn1`, for which the Percent Effect in assay [1] is 0.656%; in assay [2], -3.31%.
In the same order, the values of `CS(=O)(=O)N1CCC[C@]2(C[C@@H](Oc3ncccc3F)CO2)C1` are 7.67% and -11.6%.
In the same order, the values of `Cc1cc(C)n(CC2CCCN2CC(=O)N(C)C)n1` (centres undefined) are -2.12% and 10.1%.
In the same order, the values of `CC(C)(C)c1nc(CN2CCCC2Cn2cccn2)no1` (centres undefined) are -2.09% and -50.8%.
Turning to `O=C(Cc1ccc2c(c1)CCO2)N1CCN(c2cnccn2)CC1`, the figures for the Percent Effect in assay [1] and in assay [2] were -4.06% and -23.3%, respectively.
In the same order, the values of `O=C([C@H]1CCCO1)N1CC[C@H](O)[C@@H]1Cc1ccncc1` are -1.01% and 1.58%.
In the same order, the values of `CN1Cc2c(C(=O)Nc3cccnc3)ncn2-c2ccccc2S1(=O)=O` are -2.67% and 6.47%.
In the same order, the values of `Cc1oc(C(=O)O)cc1S(=O)(=O)Nc1ccc(Cl)c(F)c1` are 1.64% and 16.3%.
Consider `COCCn1ccc2cc(NC(C)=O)ccc21`, for which the Percent Effect in assay [1] is -5.18%; in assay [2] it was -9.31%.
In the same order, the values of `COc1ccccc1OCc1cc(C(=O)N2CC(O)C2)n[nH]1` are 2.09% and 1.76%.
As to `Cc1ccc(C(O)CNC(=O)NCc2nc(C)cs2)cc1` (centres undefined), the Percent Effect was -0.636% in assay [1] and 1.54% in assay [2].
In the case of `Cc1nc(C)n(CC2CCCN2CCOc2ccc(C#N)cc2)n1` (centres undefined), the Percent Effect in assay [1] was -3.28%; in assay [2] it was -0.486%.
In the same order, the values of `O=C(C1=CCCC1)N1C[C@@H]2COC[C@]2(COc2cccnc2)C1` are -3.68% and 1.76%.
For the compound `CC(NC1(CNC(=O)Cn2cccn2)CCOCC1)c1ccccc1` (centres undefined), the values for the Percent Effect in assay [1] and in assay [2] were -0.24% and 10.6%, respectively.
In the same order, the values of `CC(C)c1nnc(NC(=O)NCc2ccc(CO)c(F)c2)s1` are 1.21% and 0.535%.
In the same order, the values of `Cc1ccc(C)c(OCCN2CCC(N3CCNC3=O)CC2)c1` are 0.583% and -1.43%.
For `CSc1ncccc1C(=O)N1C[C@H]2CC[C@@H]1CN(c1cnccn1)C2`, the Percent Effect in assay [1] was 7.16%; in assay [2], -42.6%.
With `Cc1nn(C)c(C)c1C1COCCN1C(=O)c1n[nH]c2ccccc12` (centres undefined), the Percent Effect in assay [1] was -1.46%; in assay [2] it was -15.4%.
In the same order, the values of `Cc1cc(C[S+]([O-])CC(=O)Nc2c(C)cccc2C)no1` (centres undefined) are -6.04% and 17%.
In the same order, the values of `O=C(c1cccc(NCCO)c1)N1CCOCC1` are 7.13% and -69.6%.
In the same order, the values of `CCc1ncc(CN(C)C(=O)Nc2cccnc2N2CCCC2)s1` are 2.75% and -14.5%.
As for `CN(C)CC(=O)N1CCC2(CC1)COC(COc1ccccn1)C2` (centres undefined), the Percent Effect in assay [1] is 2.27%; in assay [2], -20.6%.
In the same order, the values of `Cc1ccc(-c2noc(CN3CCOC(CN(C)C)C3)n2)cc1F` (centres undefined) are 3.61% and 24.6%.
In the same order, the values of `CCc1nc(C2CCCN2CCc2ccccn2)no1` (centres undefined) are -4.14% and -69%.
In the same order, the values of `O=C(NCCC(=O)N1CCCc2ccccc21)c1c(O)cc(F)cc1F` are -3.63% and -9.36%.
Turning to `NC(=O)C1CCN(C(=O)CCn2ccc3cc(Br)ccc32)CC1`, the Percent Effect in assay [1] was found to be 0.306%; in assay [2] it was 12.4%.
In the same order, the values of `CN(C(=O)Cn1nc(-c2ccc(F)cc2)oc1=O)C1CCS(=O)(=O)C1` (centres undefined) are 4.6% and -7.66%.
In the same order, the values of `CCn1c(Cn2cncn2)nnc1C1CCN(Cc2ccncc2)CC1` are 4.98% and 0.0626%.
In the same order, the values of `COc1cccc(COCC(=O)N2CCCC(n3ccnc3)C2)c1` (centres undefined) are -3.41% and 23.8%.
On to `COCC1c2c(cnn2C)CCN1Cc1ccoc1` (centres undefined), for which the values for the Percent Effect in assay [1] and in assay [2] were 2.94% and -3.41%, respectively.
In the same order, the values of `CC(C)c1nc(CN(C)C2CCN(CC(F)(F)F)C2)no1` (centres undefined) are 8.54% and -4.21%.
In the same order, the values of `Cc1cc2c(=O)n3c(nc2s1)CCN(Cc1cnc(C(C)C)nc1)CC3` are 6.6% and 14.8%.
With `CCn1cc(CN2CCCN(C(=O)CCc3ccncc3)CC2)cn1`, the Percent Effect in assay [1] is 0.516%; in assay [2] it was -80.5%.
In the same order, the values of `Cc1ccc2oc(C(=O)N3CCCC(n4nc(C)cc4C)C3)cc2n1` (centres undefined) are -3.54% and 1.89%.
Turning to `O=C(CSc1ccccn1)N1C[C@H]2CC[C@@H]1CN(Cc1cscn1)C2`, the Percent Effect in assay [1] is -1.93%; in assay [2], -6.72%.
In the same order, the values of `CCN1CCOC(CNCc2ccccc2OCC(=O)N(C)C)C1` (centres undefined) are -4.95% and 21.6%.
With `Cc1ccc(CN2CCC3(CC2)OC(C(=O)N(C)C)c2ccccc23)o1` (centres undefined), the Percent Effect in assay [1] is 3.43%; in assay [2] it was -27.1%.
